Sampled rows, rich in hits. Any-hit rate of the full collection: about 2.8%.
KDM5B inhibitor – inhibitors of human KDM5B histone demethylase; Q9UGL1; KDM5B demethylase, FDH-coupled NADH fluorescence (FDH is formaldehyde dehydrogenase); Potency, µM (doses to about 57.7 µM), hits mostly inhibitors; 220,000 tested, 2.6% active; AID 1347165; active = well fitted inhibition curve with a large enough effect; inconclusive = small, poorly fitted or top-dose-only effect; inactive = no such curve, though single readings can be large or run the other way; also: potency is read from the fitted curve at half-maximal effect; 0% is about no effect; nearly all actives have a fitted effect of over 70% in size
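Inhibition is measured as reduced NADH fluorescence generation from FDH coupling to formaldehyde release. Truncated KDM5BΔAP at 200 nM final acts on H3K4me3 peptide (12.5 µM in substrate mix) in pH 7.5 HEPES buffer with Tween-20, 30 min, room temperature.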
IP6K1 inhibitor – blocks human inositol hexakisphosphate kinase 1; Q92551; IP6K1 kinase, ADP-Glo luminescence, 2 h; stronger effect = lower value; activity change, % (series mostly up to about 58 µM); 140,000 tested, 0.81% active; in the data active = activity change below about -25%; also: % is scaled to controls: 0 for no effect and ±100 for the full control effect
Target sequence (Q92551 whole entry, looked up): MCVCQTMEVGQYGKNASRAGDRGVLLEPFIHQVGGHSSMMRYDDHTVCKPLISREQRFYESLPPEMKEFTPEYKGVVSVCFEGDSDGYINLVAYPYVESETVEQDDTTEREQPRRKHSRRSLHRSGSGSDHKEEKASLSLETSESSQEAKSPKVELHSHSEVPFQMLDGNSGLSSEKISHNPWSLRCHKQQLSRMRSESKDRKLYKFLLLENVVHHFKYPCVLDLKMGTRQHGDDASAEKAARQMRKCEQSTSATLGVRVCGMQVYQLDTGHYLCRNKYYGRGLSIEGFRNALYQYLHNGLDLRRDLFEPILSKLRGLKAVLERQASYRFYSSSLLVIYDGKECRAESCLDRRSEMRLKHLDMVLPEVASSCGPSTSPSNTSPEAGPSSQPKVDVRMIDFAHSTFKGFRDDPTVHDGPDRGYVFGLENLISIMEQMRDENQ
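ADP-Glo luminescence measures ADP made by human IP6K1 during a 2 h RT reaction with ATP/IP6 (mix at 1.3 mM/130 uM); top library doses 57.5 and 19.1 uM final.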
The depositor's hits bear a star; i = inactive; ? = inconclusive; . = not tested or not shown.

SMILES	KDM5B inhibitor	IP6K1 inhibitor
N#Cc1cccc(-c2c(C(=O)NCc3ccc(Cl)cc3)nc3sccn23)c1	.	5
NC(=O)c1ccsc1NC(=O)CSc1ccc2c(c1)CCC2	i	.
O=C(Oc1ccc2c(=O)c(-c3ccccc3)coc2c1)c1ccco1	i	.
CCCNC(=O)C(C)(C)Oc1nn(Cc2ccccc2)c2ccc(COC)cc12	32µM*	-8
O=C(NCC(F)(F)F)c1cc(C2CC2)nc2c1c(C1CCCN1)nn2-c1ccccc1 (stereo not drawn)	?	19
Cc1ccccc1-c1cnc2[nH]cc(CC(=O)NC3CC3)c2c1	28µM*	-17
CC(=O)Oc1ccccc1C(=O)Nc1ccc2c(c1)CN(Cc1ccc(Cl)cc1)C(=O)C(C)O2 (stereo not drawn)	35µM*	19
COCC1CCN(Cc2cc3ccc(OC)cc3nc2-c2cccc(C)c2)C1 (stereo not drawn)	?	21
O=C1c2cnc(-c3ccccc3OCc3ccccc3)nc2OCCN1CC1CC1	32µM*	15
O=C(COc1ccc2ccccc2c1)Nc1nc2n(n1)C(c1ccccc1)CC(=O)N2 (stereo not drawn)	i	.
COc1ccc(-c2noc(-c3nc(Cc4cccc(F)c4)no3)n2)cc1OC	25µM*	13
O=C(c1ccccn1)N1CCN(Cc2ccc(=O)n(CC3CC3)c2)CC1	16µM*	1
COCCN1C(=O)c2ccccc2C(C(=O)NCc2ccccc2)C12CCCC2 (stereo not drawn)	i	-1
Cc1c(C)c2ccc(OCC(=O)OCc3ccccc3)c(C)c2oc1=O	i	.
Oc1ccc(N=CCCc2ccccc2)cc1	i	.
CS(=O)(=O)N1CCC(C2CCN(Cc3ccc[nH]3)C2)CC1 (stereo not drawn)	?	11
Cc1noc(C)c1-c1cc2cc(C(C)C)oc2c(N2CCS(=O)(=O)CC2)n1	32µM*	-16
O=C(c1nc2cccnc2n(CCc2ccccc2)c1=O)N1CCN(C(=O)C2CCCC2)CC1	.	13
Cc1ccc([S+](=O)([O-])NC2CCCN(Cc3ccc(-c4cc(C)cc(C)c4)cc3)C2)cc1 (stereo not drawn)	.	-2
Cc1nn(-c2ccccc2)c2c1C(C1CC1)N(C1CCN(C(=O)Cc3ccc(F)cc3)C1)C2=O (stereo not drawn)	.	2
CN(C)C(=O)NCCNC(=O)c1ccc(-c2cccc(C(F)(F)F)c2)cc1	.	9
Cc1ccc(SCCNC(=O)c2ccc3c(c2)OCCCO3)cc1	i	.
COc1ccc2c(c1)CCN=C2C[C@H]1CN(C(=O)c2c(C)noc2C)CC[C@H]1CC(=O)O	22µM*	7
COc1cc(OC)c(OC)cc1CC1C(=O)Nc2ccc(Br)cc21 (stereo not drawn)	i	.
CCOC(=O)c1sc(N)c(C#N)c1CSCc1ccccc1	i	.
SMILES	KDM5B inhibitor	IP6K1 inhibitor
O=C(Nc1ccc(F)c(F)c1)c1cc2n(n1)CC(c1ccc(Br)cc1)OC2 (stereo not drawn)	?	-6
N#CC1CCN(C(=O)C2CCc3nnc(-c4ccc(Cl)cc4Cl)n32)CC1 (stereo not drawn)	i	7
Cn1cc(CN2Cc3c(cc(N4CCOCC4)nc3-c3cccc(F)c3)C2=O)cn1	35µM*	12
COCCNC(=O)c1ccc(-c2ccc(N3CCCCC3)nc2)cc1	13µM*	13
Cc1nn(CN(Cc2ccccc2)CC(F)(F)F)c(=O)c2ccccc12	i	.
Cn1c(=O)oc2cc(S(=O)(=O)N3CCc4c(nc[nH]c4=O)C3)ccc21	i	-2
COc1ccc(CC(=O)NC(C)C(=O)N2CCN(c3ccccn3)CC2)cc1Cl (stereo not drawn)	?	0
Cc1cccc(C)c1NC(=O)c1ccc2ncsc2c1	i	.
Cc1nnc(-c2cc(-c3ccc(N4CCOCC4)cc3)ccn2)n1Cc1ccccc1	20µM*	-5
CC1(COc2cccnc2)COc2ccc(C(=O)NC3CCC(O)CC3)cc2N1 (stereo not drawn)	35µM*	-2
CNC(=O)C1CCN(CCc2ccncc2)CC1	i	.
Cc1nnsc1C(=O)N[C@H]1CCN2C(=O)N(c3ccc(F)c(Cl)c3)C(=O)[C@@H]2C1	i	6
COc1ccc(-c2ccc(Cn3ccnc3)cn2)c2ccc(C)nc12	25µM*	-3
COc1ccc(C(=O)NCCn2ccn3nc(-c4ccc(F)cc4)cc3c2=O)cn1	25µM*	0
COCCn1c(SCc2nnc(C)o2)nc2sc(C)c(C)c2c1=O	i	.
COc1cccc(C(=O)N2CCC(N3C(=O)c4c(c(C)nn4-c4ccccc4)C3C(C)C)CC2)c1 (stereo not drawn)	.	15
